Hits are enriched below; roughly 2.3% of the tested compounds scored in any of these assays.
Lassa entry inh – qHTS for Inhibitors of binding or entry into cells for Lassa Virus; Lassa virus pseudotype entry inhibition, cell reporter; Potency, µM (highest dose often 37.9 µM), without a hit: at the highest dose activity change, negative = inhibition, actives largely listed as inhibitors; hit rate 1.2% among 300,000; calls by dose curve; tested in HEK293 cells; further: nearly all actives have a fitted effect of over 50% in size
Marburg entry inh – qHTS for inhibitors of binding or entry into cells for Marburg Virus; Marburg virus pseudotyped entry inhibition, cell reporter; Potency, µM (top dose mostly 37.8 µM), without a hit: at the top dose activity change, negative = inhibition, actives largely listed as inhibitors; hit rate 1.8% among 300,000; calls by dose curve; tested in HEK293 cells
AMA1-RON2 inh – qHTS for Inhibitors of AMA1-RON; Towards Development of Antimalarial Drug Lead: Primary Screen; AlphaScreen AMA1-biotinylated RON2 peptide binding; Potency, µM (top dose mostly 58.2 µM), for the others: at the top dose activity change, negative = inhibition, actives largely listed as inhibitors; hit rate 0.2% among 360,000; AID 720542, 2013;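 further: 0% = vehicle wells and -100% = peptide control; nearly all actives have a fitted effect of over 45% in size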
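AMA1 (3D7) with his tag at 25 nM final met compounds first, then biotinylated RON2 peptide at 25 nM; detection used donor plus acceptor beads, 10 µg/mL apiece, read by AlphaScreen after 30 min at room temperature.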
AmpC no deterg – qHTS Inhibitors of AmpC Beta-Lactamase (assay without detergent). AmpC nitrocefin hydrolysis, absorbance 480 nm, 0.0001% Triton. P00811. hit rate 0.52% among 330,000. AID 485341, 2010. Potency, µM (doses to about 57.1 µM), for the others: at the highest dose activity change, negative = inhibition, actives largely listed as inhibitors;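 further: plate controls were no compound for no effect and no enzyme for full effect; nearly all actives have a fitted effect of over 20% in size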
Target sequence (P00811 whole entry, looked up): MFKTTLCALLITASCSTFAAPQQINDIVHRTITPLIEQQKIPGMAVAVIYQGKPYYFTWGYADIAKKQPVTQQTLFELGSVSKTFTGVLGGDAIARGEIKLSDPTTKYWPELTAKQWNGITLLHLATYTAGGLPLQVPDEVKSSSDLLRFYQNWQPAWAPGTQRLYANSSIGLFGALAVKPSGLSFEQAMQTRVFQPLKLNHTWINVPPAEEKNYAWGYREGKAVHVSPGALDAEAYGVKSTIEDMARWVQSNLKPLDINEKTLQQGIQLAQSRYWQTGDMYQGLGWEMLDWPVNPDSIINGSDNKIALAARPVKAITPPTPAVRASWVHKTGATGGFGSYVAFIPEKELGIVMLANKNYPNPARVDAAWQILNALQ
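20 mM phosphate pH 7.0 + 0.01% (detergent screen) or 0.0001% Triton X-100; 5.3 nM AmpC reagent; cpd preinc 15 min RT; nitrocefin (800 uM stock) to start; A480 q20 s × 4 min; Activity was normalised to no-enzyme and no-compound control wells.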
AmpC inh detg – qHTS Inhibitors of AmpC Beta-Lactamase (assay with detergent). Potency, µM (doses to about 114 µM), for inactives: top-dose activity change, negative = inhibition, actives largely listed as inhibitors. P00811. AID 485294, 2010. hit rate 0.041% among 370,000. AmpC hydrolysis of nitrocefin, absorbance 480 nm, 0.01% Triton;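 further: 0% = no-compound wells and -100% = no-enzyme wells; nearly all actives have a fitted effect of over 25% in size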
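20 mM phosphate pH 7.0 + 0.01% (detergent screen) or 0.0001% Triton X-100; 5.3 nM AmpC reagent; cpd preinc 15 min RT; nitrocefin (800 uM stock) to start; A480 q20 s × 4 min; Activity was normalised to no-enzyme and no-compound control wells.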
The depositor's hits bear a star; ? = inconclusive; · = no result given; [ ] = dose if it differs, or a comment. Unless noted, the call rests on the fitted dose curve; in most records, active means well fitted curve in the direction sought with a large enough effect; inconclusive means small, poorly fitted or top-dose-only effect, or another doubt; inactive means no such curve, though single readings can be large; an effect the other way counts as inactive or inconclusive. Unless noted, on the % scale 0 is the no-effect control and ±100 the full control effect; potency means the concentration at half of the fitted maximal effect.

SMILES	Lassa entry inh	Marburg entry inh	AMA1-RON2 inh	AmpC no deterg	AmpC inh detg
c1ccc(CCNc2ccc3c(c2)Cc2ccccc2-3)nc1	?	1µM*	-20%	·	·
CCOC(=O)C1(Cc2cccc(OC)c2)CCN(Cc2cccc(OCC)c2O)CC1	-24%[46.1 µM]	7.1µM*	?	67%	-2%
CC(C)CC(=O)NC(NC(=S)Nc1cccc2cccnc12)C(Cl)(Cl)Cl (configuration not stated)	?	14µM*	-5%	-44%	0%
C[C@@H](ON=C1[C@H]2CCn3c(=O)n(-c4ccccc4)c(=O)n3[C@@H]2[C@H](O)[C@@H]2O[C@H]12)c1cn([C@H](CO)Cc2ccccc2)nn1	?	-23%[14.2 µM]	·	·	·
COc1ccc(/C=N/NC(=O)CSc2nnc(CCCc3ccc(OC)c(C)c3)o2)cc1	7.9µM*	?	-5%	-23%	-6%
O=C(CCl)NC(Cc1ccccc1)c1ccccc1 (configuration not stated)	-18%	?	8%	-19%	-4%
Cc1nc2c(nc1C)C(=O)c1ccccc1C2=O	?	14µM*	7%	·	·
CCN1C(=O)[C@H]2[C@H]3[C@H](O)[C@H](O)C/C(=N\OC[C@@H](O)COCc4ccco4)[C@@H]3CC[C@H]2C1=O	·	34%[14.2 µM]	·	·	·
Cc1ccc(S(=O)(=O)NC(=O)Nc2ccc(N(C)C)cc2)cc1	13µM*	?	-26%	-42%	-14%
COc1ccc(CNc2nc3ccccc3n2C)c(O)c1	?	11µM*	0%	-19%	6%
Cc1ccc(NC(=O)N2CCCCC2)cc1NC(=O)N1CCCCC1	·	·	-10%	-24%	-4%
O=C(NCCc1cccs1)c1ccc(Cl)cc1	5.6µM*	?	-3%	-31%	1%
Cc1ccc(NC(=O)c2cc([N+](=O)[O-])ccc2N2CCOCC2)cc1C	-14%[46.1 µM]	7.1µM*	-4%	16%	-15%
COc1ccc(C2(O)CC3CCC(C2)N3c2cc(C)nc(-c3ccccc3)n2)cc1 (configuration not stated)	2%	12µM*	-12%	59%	0%
COc1ccc(C2NCCc3c2[nH]c2ccccc32)cc1CN1CCc2cc(OC)c(OC)cc2C1C (configuration not stated)	·	·	-7%	81%	7%
CC(=O)Nc1ccc(/C(C)=N/Nc2nc(N3CCOCC3)nc(N3CCOCC3)n2)cc1	11%	?	8%	-4%	9%
COc1cc(CNC(C)(C)CO)ccc1OCC(=O)NC(C)(C)C	4%	?	-5%	-10%	?
C[C@@H]1O[C@H](O[C@H]2C[C@@H](O)[C@]3(CO)[C@H]4[C@H](O)C[C@]5(C)[C@@H](C6=CC(=O)OC6)CC[C@@]5(O)[C@H]4CC[C@]3(O)C2)[C@@H](O)[C@H](O)[C@H]1O	·	0.065µM*	·	·	·
CC(=O)OC[C@H]1O[C@H](c2ccc(C(C)=O)cc2)C=C[C@@H]1OC(C)=O	·	2%[14.2 µM]	·	·	·
CCc1ccc(-c2nc(CN3CCCC(C(=O)N4CCN(c5cc(Cl)ccc5C)CC4)C3)c(C)o2)cc1 (configuration not stated)	?	?	·	·	-4%
CCOC(=O)c1c(C)[nH]c(C(=O)N/N=C/c2ccc(OC)c(OC)c2)c1C	·	·	-4%	0%	5%
CN1/C(=C/C(=O)c2nc(S(C)(=O)=O)ncc2Cl)C(C)(C)c2ccccc21	16µM*	?	-16%	53%	-1%
CN(C)CCNc1nc2sc3c(c2c(=O)n1-c1ccccc1)CCCCC3	-6%	?	-3%	59%	1%
C#CC(=O)N(c1cc(OC)ccc1OC)C(C(=O)NC1CCCC1)c1cccs1 (configuration not stated)	3.5µM*	2µM*	5%	19%	-1%
C=CCn1cc(C(=O)NCCOC)c(=O)c2cc(S(=O)(=O)N(CC)CC)ccc21	12µM*	2%	-7%	50%	-8%
SMILES	Lassa entry inh	Marburg entry inh	AMA1-RON2 inh	AmpC no deterg	AmpC inh detg
COc1ccc(O)c(C(=O)c2cnn(-c3ccccc3)c2)c1	5%[46.1 µM]	?	-7%	-24%	-5%
CC1(C)Cc2c(sc3ncnc(NNC(=S)NCc4ccccc4)c23)CO1	0.12µM*	?	76%	-45%	6%
CC(C)Nc1nc(Cl)nc(N(C#N)CN2C(=O)c3ccccc3C2=O)n1	?	2.5µM*	-7%	-40%	-9%
c1ccc2oc(C3=NNC(=NC4CC4)SC3)cc2c1	7.3µM*	1.8µM*	75%	?	-2%
COc1ccc(-n2c(NCCN(C)C)nc3sc4c(c3c2=O)CCCCC4)cc1	-19%	23µM*	-1%	34%	4%
O=C(c1ccccc1Cc1ccccc1)N1CCN(S(=O)(=O)c2ccccc2Br)CC1	-16%[46.1 µM]	13µM*	-5%	-7%	-8%
CN(Cc1ccc(Cl)cc1)C(=O)CCl	·	·	-8%	-15%	1%
CCC(=O)Nc1c(C)nn(-c2ccc(C)c(C)c2)c1C	0%	9%	0%	-7%	-1%
CCCC[C@]12Cc3cc(C#N)ccc3[C@H](O1)c1c(cc(C)n(-c3ccccc3)c1=O)O2	·	-14%[14.2 µM]	·	·	·
Cc1ccc2c(c1)c(=O)c1ccccc1n2CCCC(=O)Nc1cc(Cl)ccc1C	1%[46.1 µM]	·	·	·	13%
Cc1ccnc(NC(=O)/C=C/c2ccccc2Cl)c1	?	2.6µM*	0%	-43%	5%
O=c1cc(N2CCCCC2)c(-c2ccccc2)nn1Cc1c(Cl)cccc1Cl	13µM*	?	-1%	-3%	?
c1ccc(Nc2nc(N3CCNCC3)nc(N3CCOCC3)n2)cc1	8.9µM*	11µM*	-21%	2%	7%
N/C(=N\c1nc2c(c(=O)[nH]1)CCC2)Nc1cccc(Cl)c1	-27%	6.3µM*	-4%[2.32 µM]	-14%	3%
Cc1ccc(SCC(=O)Nc2ccccc2C(=O)O)cc1	?	?	10%	-5%	-8%
Cc1ccc(NC2=C/C(=N/S(=O)(=O)c3cccs3)c3ccccc3C2=O)cc1C	4%	-7%	-15%	-21%	2%
O=C(COC(=O)CCN1C(=O)/C(=C\C=C\c2ccccc2)SC1=S)Nc1ccc(Br)cc1	-26%[46.1 µM]	?	-13%	18µM*	3%
CCS(=O)(=O)N1CCN(c2ccc([N+](=O)[O-])c(N3CCOCC3)c2)CC1	9%	-7%	-9%	24%	-4%
Cc1sc(-n2c(C)cc(/C=C3\SC(=S)NC3=O)c2C)c(C#N)c1C	?	?	36%	14µM*	-6%
COc1ccccc1NC(=S)N(Cc1cccs1)C1CCCC1	-27%	?	-6%	-32%	3%
C=CCN(C)C1=NC(c2ccccc2)C(C(=O)OC)=C(C)N1CCOC (configuration not stated)	·	4%[14.2 µM]	·	·	·
CC1(C)Cc2c(sc3[nH]c(=S)n(Cc4ccccc4)c(=O)c23)CO1	6.5µM*	?	23%	-8%	-1%
CN(C1CCCCC1)S(=O)(=O)c1ccc(NC(=O)c2ccco2)cc1	11µM*	-6%	-5%	-24%	2%
N#CCCN1CCN(C(=S)c2ccc(-c3ccc(Cl)c(Cl)c3)o2)CC1	20µM*	14µM*	-8%	87%	?
CC(C)CC(=O)/C(=C/c1ccc(N(C)C)cc1)n1cncn1	-4%[46.1 µM]	-1%[46.1 µM]	4%	-16%	5%

High-throughput results (PubChem BioAssay)
